Data on 41 compounds can be found in paper PMC4336329 (PLoS ONE, 2015).

Screen size: about 310,000 compounds; about 2,200 (0.71%) showed an effect of 50% or more. Effects have a minus sign here. The sample as a whole holds a higher share of strong results than the screen did.

human ether-à-go-go-related gene (hERG) potassium channel, sequence (Q12809 whole entry, looked up): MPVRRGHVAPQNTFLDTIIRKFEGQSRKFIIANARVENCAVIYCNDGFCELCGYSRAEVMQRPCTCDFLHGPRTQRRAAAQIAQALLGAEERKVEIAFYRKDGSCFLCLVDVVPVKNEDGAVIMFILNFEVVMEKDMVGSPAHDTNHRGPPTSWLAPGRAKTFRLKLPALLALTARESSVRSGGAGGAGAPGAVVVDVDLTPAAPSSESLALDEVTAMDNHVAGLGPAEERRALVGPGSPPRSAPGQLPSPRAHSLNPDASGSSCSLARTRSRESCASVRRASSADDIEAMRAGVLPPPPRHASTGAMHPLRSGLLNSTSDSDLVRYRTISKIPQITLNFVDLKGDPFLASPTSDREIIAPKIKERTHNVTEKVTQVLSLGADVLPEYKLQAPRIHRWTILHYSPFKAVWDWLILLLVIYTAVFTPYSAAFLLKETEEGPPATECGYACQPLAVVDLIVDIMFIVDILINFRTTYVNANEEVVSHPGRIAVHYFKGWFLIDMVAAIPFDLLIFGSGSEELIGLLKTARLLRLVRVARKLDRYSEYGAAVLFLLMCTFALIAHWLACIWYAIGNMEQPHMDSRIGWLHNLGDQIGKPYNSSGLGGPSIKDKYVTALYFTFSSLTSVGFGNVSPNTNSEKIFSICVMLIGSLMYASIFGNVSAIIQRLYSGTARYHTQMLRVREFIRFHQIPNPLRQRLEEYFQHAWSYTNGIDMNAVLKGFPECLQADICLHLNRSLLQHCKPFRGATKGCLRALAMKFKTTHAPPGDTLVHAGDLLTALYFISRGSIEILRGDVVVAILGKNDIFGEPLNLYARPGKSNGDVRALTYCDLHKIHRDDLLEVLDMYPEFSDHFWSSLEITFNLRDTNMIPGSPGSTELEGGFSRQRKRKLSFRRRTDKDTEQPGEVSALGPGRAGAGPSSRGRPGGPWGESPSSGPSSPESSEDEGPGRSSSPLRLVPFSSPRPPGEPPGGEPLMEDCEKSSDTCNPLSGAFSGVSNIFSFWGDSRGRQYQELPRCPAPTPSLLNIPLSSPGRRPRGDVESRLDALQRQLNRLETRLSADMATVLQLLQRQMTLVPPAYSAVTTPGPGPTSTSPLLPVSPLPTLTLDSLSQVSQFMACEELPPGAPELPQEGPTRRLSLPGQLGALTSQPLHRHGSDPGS

This experiment addresses human ether-à-go-go-related gene (hERG) potassium channel (human, UniProt Q12809). Put plainly: primary screen, population patch clamp on CHO cells stably expressing hERG; higher = less effect of the substance. As for the experimental part: Briefly, Chinese hamster ovary (CHO) cells stably expressing the hERG channel were dislodged from tissue culture flasks and dispensed into PPC plates. […] During the recording, background leak currents were estimated by a 100 ms step to -80 mV from an initial holding potential of -70 mV and subtracted from the subsequent current measurement. The campaign was conducted in two phases using slight differences in recording protocol. In the first phase, the initial voltage pulse used a 100 ms step to -30 mV from a holding potential of -70 mV, a 2 s conditioning step to +25 mV, and a 2 s test step to -30 mV. During the second phase of the screen, the potential during the conditioning step was raised to +45 mV. In both phases of the campaign, a secondary voltage pulse was applied using the same parameters as the second phase initial pulse. The initial and secondary pulses were applied in the absence of compound, and upon application of 1 μM and 10 μM test concentrations. Small molecule effects on hERG current density were quantified by […].
With `COCc1cc(CN2CCN(CCc3ccccc3)C(CCO)C2)ccc1OC` (centres unmarked), the “hERG current change (%, negative = inhibition) at 1uM” value is -32.3%. For `Cc1ccc(Cn2nnnc2CN2CCC(c3nc4ccc(Cl)cc4[nH]3)CC2)cc1` the value was 4.97%; for `CC(=O)Nc1cc2c(cc1NC(=O)c1cnccn1)OCCO2`, 19.8%.

Regarding `O=C(NCc1ccccc1)C1(C(F)(F)F)C/C(=C\CCO)CCCO1` (centres unmarked), the “hERG current change (%, negative = inhibition) at 1uM” value is on record as 14.1%. For the compound `c1ccc(-n2c(-c3ccco3)nnc2-c2ccco2)cc1`, the “hERG current change (%, negative = inhibition) at 1uM” value is given as 5.9%. Under `C[C@@H](C(=O)NC1CCN(Cc2ccccc2)CC1)N1C(=O)N2CCc3c([nH]c4ccccc34)[C@@]2(C)C1=O` stands -62.1%. Under `O=C(Nc1ccccc1)N1CCN(c2ncccn2)CC1` stands 6.7%; under `Cc1ccc(C(=O)N/C(=C\c2ccc(-c3ccccc3[N+](=O)[O-])o2)C(=O)NCCN(C)C)cc1`, -29.7%; under `CCOc1ccc2nc(NC(=O)c3cc([N+](=O)[O-])ccc3N3CCOCC3)sc2c1`, 8.4%. `Cc1ccc(N2C(=O)C3CC(c4ccccc4)=C4C5C=CC(C6C(=O)N(c7ccc(C)cc7C)C(=O)C56)C4C3C2=O)c(C)c1` (centres unmarked): the “hERG current change (%, negative = inhibition) at 1uM” value turned out to be 3.95%. Under `COc1ccc(C(=O)N/C(=C\c2ccccc2)C(=O)N2CCOCC2)cc1` stands 9.79%. For `OC1(c2ccccc2)c2ccccc2-c2ncccc21` (centres unmarked) the value was 5.63%.

In the case of `CN(CC(=O)Nc1ccccc1Cl)C(=O)COC(=O)/C=C/c1ccc(C(F)(F)F)cc1`, the “hERG current change (%, negative = inhibition) at 1uM” value is listed as 16.2%.

Consider `Cc1cc(=O)[nH]c(SCC(=O)NCC2CCCCC2)c1C#N`, for which the “hERG current change (%, negative = inhibition) at 1uM” value is 16%.

In the case of `Cc1nnc(SCC(=O)Nc2sc3c(c2C(N)=O)CCC(C)C3)[nH]c1=O` (centres unmarked), the “hERG current change (%, negative = inhibition) at 1uM” value was 10.6%.

`COc1ccc(F)cc1S(=O)(=O)NCC(c1ccc2c(c1)OCO2)N1CCN(C)CC1` (centres unmarked): the “hERG current change (%, negative = inhibition) at 1uM” value is listed as -12.6%. With `CC(C)C[NH+]=c1cc(-c2ccccc2)oc2ccc(Cl)cc12.F[B-](F)(F)F`, the “hERG current change (%, negative = inhibition) at 1uM” value was -81.1%. Regarding `COc1ccc(CCNC(=O)C2CCN(Cc3nc(-c4ccccc4C)oc3C)CC2)cc1OC`, the “hERG current change (%, negative = inhibition) at 1uM” value is on record as -59.9%.

As for `CC(OC(=O)C1CCCCC1)C(=O)Nc1ccc(S(N)(=O)=O)cc1` (centres unmarked), the “hERG current change (%, negative = inhibition) at 1uM” value is recorded as 9.37%.

As for `O=C(N/C(=C\c1ccccc1)C(=O)N1CCCCCC1)c1ccccc1`, the “hERG current change (%, negative = inhibition) at 1uM” value is reported as 21.1%. For `COc1ccc(-n2c(SCC(=O)N/N=C/c3ccccc3OCC(=O)O)nc3ccccc3c2=O)cc1` the value was 11.6%. Under `C=CCNC(=S)/C(=C(\[O-])c1ccc(Cl)cc1)[n+]1ccccc1` stands 11.2%; under `C=CCn1c(SCC(=O)Nc2ccc3c(c2)CCC3)nnc1-c1cccs1`, -83.5%. For `C(=C\c1ccccc1)/CSc1nnc(-c2ccccc2)n1Cc1ccco1` the value was -45.4%.

With `CCn1c(CCc2ccccc2)nnc1SCC(N)=O`, the “hERG current change (%, negative = inhibition) at 1uM” value was 13.3%. Under `CCCCCCCNC1=CC(=O)CC(c2ccco2)C1` (centres unmarked) stands -77.6%; under `CCOC(=O)N1CCN(CC(=O)Nc2ccc([N+](=O)[O-])cc2C(=O)Nc2ccccc2F)CC1`, -5.13%; under `CCOC(=O)CC1(NC(=O)c2cc(COc3cccc(OC)c3)on2)CCCCC1`, 10.3%. For `NS(=O)(=O)c1ccc(NCCCn2ccnc2)c([N+](=O)[O-])c1` the value was 12%; for `CN1CCN(CC(O)COC(c2ccc(Cl)cc2)c2ccc(Cl)cc2)CC1.Cl` (centres unmarked), -47.8%.

Regarding `Cl.Clc1cccc(CN2C3=NCCCN3c3ccccc32)c1`, the “hERG current change (%, negative = inhibition) at 1uM” value was -46.2%. Under `Cc1ccccc1CC1(CO)CCCN(C(=O)c2ccccc2N(C)C)C1` (centres unmarked) stands 10.9%; under `O=C(COc1ccc2ccccc2c1)N1CCN(C2CCN(Cc3ccccc3)CC2)CC1`, -69.6%; under `CC(CCN1C(Nc2ccccc2)=NC[C@@H]1Cc1ccccc1)c1ccccc1` (some centres unmarked), -52.7%. With `CSc1ccc(CN2CCC(Cc3ccccc3)CC2)cc1`, the “hERG current change (%, negative = inhibition) at 1uM” value is listed as -29.6%. For `O=C(Nc1ccnn1C1CCN(C/C=C/c2ccc(F)cc2)CC1)C1CCCC1` the value was -79.3%; for `O=C(CSc1nn(-c2ccc(Cl)cc2)c(=S)s1)N1CCN(C(=O)c2ccco2)CC1`, -44.1%; for `CC[C@H]1CN(C)C[C@@]2(C(=O)OC)Cc3c([nH]c4ccccc34)C(=O)C[C@@H]12`, 10.5%. For `CCc1ccccc1NC(=O)Nc1c(C)n(C)n(-c2ccccc2)c1=O` the value was -14.2%. In the case of `O=C(CSc1ccc2nnc(-c3ccccn3)n2n1)NCc1ccc2c(c1)OCO2`, the “hERG current change (%, negative = inhibition) at 1uM” value is given as -65.8%. For `OC1(c2ccc(Cl)cc2)CCN(Cc2c[nH]c3ccccc23)CC1` the value was -27.6%.
